Out of some 1,600 compounds screened, about 1,300 (81%) were called active. No rule for the calls is given here. The set was probably picked from earlier hits. Only a sample is shown. Potency and affinity values are given separately.
test: non-specific 3'UTR reporter inhibition in Clone20-Shn3RL – cell-based, Renilla luciferase, cherry-picked, counter-screen for Shn3 inhibitor project, dose response (AID 624133); conditions: Clone20-Shn3RL cells, Renilla luciferase luminescence, 24 h; at 35 µM (top of the series) unless noted;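 also: 0% = neutral control wells and -100% = positive control wells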

| SMILES | activity change, negative = inhibition [%] |
| --- | --- |
| CCOC(=O)C1CCN(c2cc3c(cc2NC(=O)c2ccccc2Br)n(C)c(=O)n3C)CC1 | -4.54 |
| COc1ccc(NC(=O)CCOc2cc(C)ccc2C)cc1S(=O)(=O)N1CCCCC1 | 267 |
| COc1cc(OC)cc(C(=O)OCC(=O)Nc2ccc(F)cc2F)c1 | 11.1 |
| CCOc1ccc(Br)cc1C1=CC(=O)C[C@H](c2ccc(OC)cc2)C1 | 133 |
| COc1ccc(-c2cc3nc(C)n(N)c(=O)c3s2)cc1 | 13 |
| CCSc1nnc(NC(=O)c2nc(S(=O)(=O)Cc3ccc(F)cc3)ncc2Cl)s1 | -75 |
| c1ccc(-c2cc(CSc3nc4ccccc4[nH]3)on2)cc1 | -121 |
| COc1ccccc1-n1c(SCC(=O)Nc2cc(C)on2)nc2c(c1=O)SCC2 | 58.3 |
| CSCCC(NC(=O)c1ccccc1)C(=O)OCC(=O)N(C)CCC#N (centres undefined) | 16.7 |
| CN(CC(=O)Nc1ccccc1Cl)C(=O)c1cccc(S(=O)(=O)N2CCN(c3ccccc3)CC2)c1 | -11.9 |
| Cc1cc(C(=O)COc2cccnc2[N+](=O)[O-])c(C)n1-c1ccccc1 | -74.4 |
| CNS(=O)(=O)c1cccc(C(=O)OCc2cc(C(C)=O)ccc2OC)c1 | 329 |
| COc1ccc(OC)c(NC(=O)c2cc(-c3cc(F)ccc3OCC3CCCO3)n[nH]2)c1 (centres undefined) | 26.4 |
| Cc1ccccc1N/C(=N/S(=O)(=O)c1ccccc1)c1ccc(F)cc1 | 55.6 |
| CCC12CN(S(=O)(=O)c3ccc(C)cc3)CC(CC)(CN(S(=O)(=O)c3ccc(C)cc3)C1)C2=O | 154 |
| COc1ccc(C(O)c2nc(-c3cccc(F)c3)cs2)cc1 (centres undefined) | 45.8 |
| O=C(c1n[nH]c(=O)c2ccccc12)N1CCN(C2c3ccccc3-c3ccccc32)CC1 | -59.1 |
| Cc1ccc(NC(=O)NCCCN2CCOCC2)cc1 | -95.8 |
| CCOc1ccc(NS(=O)(=O)c2cc(C(=O)NCCN3CCOCC3)ccc2C)cc1 | 360 |
| O=C(Cc1ccccc1)NCCS(=O)c1ccc(Cl)cc1 (centres undefined) | 58.3 |
| CC(C)(CNC(=O)c1ccc(Cl)c(S(=O)(=O)N2CCc3ccccc3C2)c1)N1CCOCC1 | -44.4 |
| CCN(CC)S(=O)(=O)c1ccc(N2CCOCC2)c(NC(=O)c2nn(C(C)C)c(=O)c3ccccc23)c1 | -4.17 |
| Cc1ccc(OC(=O)CCC(=O)Oc2ccc(C)cc2C)c(C)c1 | 70.8 |
| CC(C)C[C@@H](CO)N(Cc1ccccc1)S(=O)(=O)N(Cc1ccccc1)[C@H](CO)CC(C)C | -80 |
| O=C(Nc1ccccc1)Nc1cc(OCC(F)(F)F)cc(OCC(F)(F)F)c1 | 0 |
| O=C(NCCCn1ccnc1)C(=O)NCC1OCCCN1S(=O)(=O)c1ccccc1 (centres undefined) | 8.33 |

| SMILES | activity change, negative = inhibition [%] |
| --- | --- |
| Cc1ccc(S(=O)(=O)NCc2ccncc2)cc1C | 25 |
| Cc1cc(S(=O)(=O)NCc2ccncc2)c(C)cc1Br | 275 |
| CC(=O)N1CCOc2cc(S(=O)(=O)NCc3ccc(F)cc3)c(C)cc21 | 179 |
| COCc1nn2c(N)c(C#N)cnc2c1-c1ccccc1 | 16.7 |
| CC(=O)OCC(=O)[C@@]1(O)CC[C@H]2[C@@H]3CCC4=CC(=O)CC[C@]4(C)[C@H]3C(=O)C[C@@]21C | 12.2 |
| CC(NNC(=S)N1CCN(c2ccccn2)CC1)c1nccc2ccccc12 (centres undefined) | 300 |
| Cc1c(C)c2ccc(OCC(=O)Nc3ccccn3)c(C)c2oc1=O | 107 |
| Cc1ccc(S(=O)(=O)NCCc2cc3ccc(C)cc3[nH]c2=O)cc1 | 33.6 |
| Cc1cc(C(=O)COC(=O)c2ccccc2O)c(C)n1Cc1cccs1 | -4.54 |
| CN=C1c2cc3cc(OC)ccc3n2CCN1Cc1ccccc1 | 64.3 |
| COc1ccc(OC)c(NC(=O)CN(Cc2ccc(F)cc2)C2CCCCC2)c1 | -40 |
| CC(C)(C)c1nc(NCCN2CCOCC2)c2nnn(Cc3ccccc3Cl)c2n1 | -45.5 |
| CCC(C)[C@H]1CNC(=S)N1CCc1cc(C(F)(F)F)cc(C(F)(F)F)c1 (some centres undefined) | 177 |
| CCN(CC)C(=O)C1CCCN(c2ccc([N+](=O)[O-])cc2[N+](=O)[O-])C1 (centres undefined) | 58.3 |
| C[C@]12CC[C@H](O)CC1=CCC1C2CC[C@@]2(C)C1CCC21OCCO1 (some centres undefined) | 16.7 |
| Cc1cc(-n2c(C)cc(C(=O)CSc3nncn3C)c2C)no1 | -18.2 |
| CCOc1ccc2nc(SC3CC(=O)N(c4ccc(C)cc4)C3=O)sc2c1 (centres undefined) | 30 |
| Cc1ccc(CNC(=O)c2ccc3c(=O)c(O)c(-c4ccc(C)cc4)[nH]c3c2)cc1 | -14.3 |
| CCc1c(O)nc(SCC(=O)Nc2ccccc2)n(-c2ccccc2)c1=O | 80 |
| CN(C(=O)CSc1nc(-c2cccs2)nc2ccccc12)C1CCS(=O)(=O)C1 (centres undefined) | -119 |
| CCN(CC)Cc1c(O)ccc2c1O/C(=C\C=C\c1ccccc1)C2=O | 60 |
| O=C(NCCc1ccccc1)c1ccc2c(c1)OCCO2 | -2.38 |
| COc1ccc2c(c1OC)C(=O)N1c3ccccc3C(=O)N(c3ccccc3F)C21 (centres undefined) | 87.5 |
| CSc1nnc(-c2ccco2)n1-c1ccccc1 | 31.8 |
| CC(C)N1CCN(c2ccc(OCC3COC(Cn4cncn4)(c4ccc(Cl)cc4Cl)O3)cc2)CC1 (centres undefined) | 0 |
| COc1c(CC=C(C)C)cc(C2CC(=O)c3c(O)cc(O)cc3O2)cc1CC=C(C)C (centres undefined) | 50 |

| SMILES | activity change, negative = inhibition [%] |
| --- | --- |
| Nc1nc(N)c2cc(S(=O)(=O)c3ccc4ccccc4c3)ccc2n1 | 16.7 |
| C[C@@H]1CN([C@H](C)CO)C(=O)CCCn2nncc2CO[C@H]1CN(C)S(=O)(=O)c1ccc2c(c1)OCCCO2 | -47.9 |
| O=C(NCCNC(=O)Oc1cccc2ccccc12)Oc1cccc2ccccc12 | 41.7 |
| COc1cc(OC)c(OC)cc1CCC(C)NCCC(c1ccccc1)c1ccccc1 (centres undefined) | -33.3 |
| Cc1ccc(C)c(N2CCN(S(=O)(=O)c3ccc4[nH]c(=O)ccc4c3)CC2)c1 | 4.54 |
| CC1(Cc2ccc(OC(F)(F)F)cc2)C(=O)Nc2c(Cl)ccc(Cl)c21 (centres undefined) | 30 |
| Cc1csc(=O)n1CC(=O)OCC(=O)c1c(N)n(C)c(=O)n(C)c1=O | 10 |
| COc1ccc(CC(=O)Nc2ccncc2Cl)cc1 | -54.2 |
| O=[N+]([O-])c1cccc(S(=O)(=O)NCc2ccncc2)c1 | 14.3 |
| NS(=O)(=O)c1ccc(CNC(=S)NC(=O)c2ccco2)cc1 | 40.3 |
| Cc1ccc(-c2nc(-c3ccccn3)no2)cc1 | -90.9 |
| c1ccc(-c2noc(-c3ccc4ccccc4c3)n2)nc1 | -2.38 |
| CCOC(=O)c1c(NC(=O)c2nn(CC)cc2Br)sc(C)c1C | 16.7 |
| CN(C)c1ccc(/C=C/c2ccc3ccccc3n2)cc1 | 117 |
| Fc1ccccc1N1CCN(Cc2nc(-c3ccccc3)no2)CC1 | -87.1 |
| O=C(Nc1ccc([N+](=O)[O-])cc1)C(=O)Nc1cccc(C(=O)O)c1 | 43.3 |
| COc1ccc(NS(=O)(=O)c2ccc(-c3cnc(C4CC4)o3)cc2)cc1OC | 40 |
| Cc1oc(=O)c(NC(=O)c2ccc(Cl)cc2)cc1C(=O)c1ccccc1 | -75 |
| O=C(CN1C(=O)c2ccccc2S1(=O)=O)c1ccc2c(c1)OCCCO2 | -16.7 |
| O=C(CN1C(=O)c2ccccc2S1(=O)=O)c1ccc(Cl)cc1Cl | -103 |
| CC1CCN(C(=O)c2ccc(N3C(=O)C4CCC(C)CC4C3=O)cc2)CC1 (centres undefined) | 27.8 |
| CCN(CC)C(=O)[C@H]1C[C@H](CC(=O)NC/C=C(\C)CCC=C(C)C)C(=O)N2CCc3c([nH]c4cc(CCC(=O)N(C)C)ccc34)[C@]12C | -16.7 |
| COc1ccc(C(=O)NNC(=O)c2cccc(S(=O)(=O)N3CCOCC3)c2)cc1 | 19.6 |
| O=C(Nc1nc(-c2ccccc2)cs1)C1CCCCN1S(=O)(=O)c1ccccc1 (centres undefined) | -104 |
| O=C(O)C1(Nc2ccccc2Cl)CCCC1 | -15 |
| Cc1cc(C(=O)Cn2cnc3cc(F)ccc3c2=O)c(C)n1C1CC1 | -16.7 |

| SMILES | activity change, negative = inhibition [%] |
| --- | --- |
| Cc1ccc(C(=O)Nc2ccc3c(c2)C(=O)N(CC2CCCO2)C3=O)cc1 (centres undefined) | 80 |
| CC(C)NCC(O)COc1cccc2ccccc12 (centres undefined) | -29 |
| COc1ccc(S(=O)(=O)N2CCOCC2)cc1NC(=O)COC(=O)CC1CC2CCC1C2 (centres undefined) | 50 |
| COc1cc(NS(=O)(=O)c2ccc(C)cc2C)cc(OC)c1OC | -27.3 |
| CCCC(c1nnnn1Cc1ccc(OC)cc1)N1CCN(c2ccccc2)CC1 (centres undefined) | 117 |
| C=CCOC(=O)C1=C(C)N=C2SCCC(=O)N2C1c1cccs1 (centres undefined) | -29.2 |
| CCO[C@@H]1OC(C(=O)NC2CC2)=C[C@H](c2coc3ccccc3c2=O)[C@H]1CCCO | 120 |
| Cc1ccc(S(=O)(=O)N2CCCCC2)cc1NS(=O)(=O)c1ccccc1F | 200 |
| COc1ccccc1C(=O)Nc1nc2ccccc2[nH]1 | 43.3 |
| COc1ccc(N(C)C(=O)c2ccc3snnc3c2)cc1 | -52.1 |
| CN(C)c1ccc(/C=C/c2nc3ccccc3s2)cc1 | 27.8 |
| O=C1CCc2cccc(O)c2N1 | -23.2 |
| Cc1c(CCOC(=O)CC23CC4CC(CC(C4)C2)C3)sc[n+]1CC(=O)c1ccc(Br)cc1 | -59.3 |
| CN(C)CCN1C(=O)c2cccc3cc([N+](=O)[O-])cc(c23)C1=O | 310 |
| CSc1cccc(NC(=O)N2CCCC(CNS(=O)(=O)Cc3ccccc3)C2)c1 (centres undefined) | 62.5 |
| CCN(CC)c1ccc2c(c1)oc(=O)c1c(Cl)cc(=O)oc12 | -33.3 |
| Cc1cccc(N2CCN(C(=S)Nc3ccc4nc(N5CCN(C)CC5)cc(C)c4c3)CC2)c1C | 22.7 |
| O=c1c2ccccc2c(C=Nc2ccccc2O)c(O)n1-c1nccs1 | -2.5 |
| Cc1ccc(-c2cn3cc(C)ccc3n2)cc1 | 10 |
| CC(C)CC(NC(=O)c1ccc(Cl)cc1)C(=O)OCC(=O)c1ccc2c(c1)NC(=O)CO2 (centres undefined) | -16.7 |
| CN1CCN(c2ccc(-c3ccc4ccccc4n3)cc2)CC1 | -31.9 |
| CC(C)(C)n1nnnc1C(c1cccs1)N1CCCC2(CCCCC2)C1 (centres undefined) | 54.2 |
| O=C(CSc1nc(C(F)(F)F)cc(=O)[nH]1)N1CCCC1 | 231 |
| CC(=O)N(CCc1ccccc1)c1ccc2c(c1)C1CC2CCN1C(=O)OCc1ccccc1 (centres undefined) | -90.9 |
| COc1ccc(NS(=O)(=O)c2ccc(N3CCOCC3)c(N)c2)cc1 | -21.1 |
| COc1ccc(NS(=O)(=O)c2cccc(NC(=O)c3ccc(S(=O)(=O)N4CCCCCC4)cc3)c2)cc1 | 11.9 |
